M1 PAM parental: nonselective activator or artifact in parental CHO-K1 calcium assay | ATP EC20, Fluo-8 calcium fluorescence; 0% at ATP EC20, 100% at ATP max | 0.02% of 360,000 active | AID 602247 | activation, % at 3 µM;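 active = activation above the run cutoff, the mean activation of all test compounds plus 3 SD, cut at about 40% in these data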;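 also: peak over basal fluorescence ratio in a 140 s read after ATP addition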
CHRM1 PAM: human CHRM1 positive allosteric modulation; CHO-K1 hM1, Fluo-8 calcium fluorescence, ACh EC20; 0% = ACh EC20, 100% = maximal ACh; activation, % at 3 µM; 0.088% of 360,000 active; P11229; AID 588819; in the data active = activation above about 19%, passing the limit was not always enough
Target sequence (P11229 whole entry, looked up): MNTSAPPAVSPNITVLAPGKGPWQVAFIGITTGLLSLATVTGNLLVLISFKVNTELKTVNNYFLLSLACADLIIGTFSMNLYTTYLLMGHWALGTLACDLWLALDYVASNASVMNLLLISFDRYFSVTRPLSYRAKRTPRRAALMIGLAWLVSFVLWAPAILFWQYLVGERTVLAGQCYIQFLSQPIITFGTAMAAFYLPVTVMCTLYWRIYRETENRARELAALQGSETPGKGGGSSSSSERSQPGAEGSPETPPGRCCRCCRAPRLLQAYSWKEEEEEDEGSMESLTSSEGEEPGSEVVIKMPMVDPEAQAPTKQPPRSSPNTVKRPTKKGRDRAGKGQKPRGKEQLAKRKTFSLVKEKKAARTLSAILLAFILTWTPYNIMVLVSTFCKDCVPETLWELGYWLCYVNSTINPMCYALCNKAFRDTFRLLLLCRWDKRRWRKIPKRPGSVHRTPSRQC
CHRM1 agonist: agonists of human M1 muscarinic receptor | P11229 | CHO-K1 hM1, Fluo-8 calcium fluorescence, agonist mode; 0% DMSO, 100% acetylcholine EC100 | activation, % at 3 µM | 0.33% of 360,000 active;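 active = activation above the run's mean compound activation plus 3 SD, cut at about 16% in these data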;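 also: peak over basal fluorescence ratio within a 140 s kinetic read after compound addition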
CHO-K1 Ca antag: M1 antagonist counterscreen hit in parental CHO-K1 cells; inhibition, % at 3 µM; 0.6% of 360,000 active; ATP-induced calcium, Fluo-8 fluorescence;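 active = inhibition above a per-plate cutoff, the plate's mean sample inhibition plus 3 SD, cut at about 24% in these data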;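 also: 0% = DMSO plus EC80 ATP and 100% = DMSO alone without ATP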
CHRM1 antagonist: blocks human M1 muscarinic receptor. P11229. CHO-K1 hM1, Fluo-8 calcium fluorescence, ACh EC80 antagonist. inhibition, % at 3 µM. 1.3% of 360,000 active;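 active = percent inhibition above its own plate's cutoff, namely the mean of that plate's compound wells plus 3 SD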;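 also: peak over basal fluorescence ratio during 140 s after agonist addition; 0% = ACh EC80 plus DMSO and 100% = DMSO alone without agonist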
CHO-K1 Ca ag: nonselective activator or artifact in parental CHO-K1 cells | Fluo-8 calcium fluorescence; scaled to maximal ATP response, vehicle zero | activation, % at 3 µM | 0.48% of 360,000 active | AID 602248; in the data active = activation above about 15%;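 also: untransfected CHO-K1 host cells lacking M1 receptor as counterscreen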
* = called active by the depositor; . = no result given. The list is not random: actives were taken first. Their share in the collection is about 2.3%.

SMILES	M1 PAM parental	CHRM1 PAM	CHRM1 agonist	CHO-K1 Ca antag	CHRM1 antagonist	CHO-K1 Ca ag
NC(=S)NN=C1CSSC1	10	7	-1	-16	-13	1
Cc1noc(C)c1C(=O)OCC(=O)Nc1ccccc1C(=O)NC(C)c1ccccc1 (stereo not drawn)	49*	3	-1	-17	-1	3
COc1ccc(C(=O)Nc2c3c(nn2-c2ccc([N+](=O)[O-])cc2)CS(=O)(=O)C3)cc1	1	3	4	8	-2	18*
COc1ccc(C(=O)NNC(=S)NC(=O)c2cccs2)cc1	6	-9	10	-25	12	14
COc1ccc(S(=O)(=O)N2CCC(C(=O)NCC(=O)Nc3c(C)cccc3C)CC2)cc1OC	-17	19	5	4	-6	-1
CC(C)C(NC(=O)c1ccccc1)C(=O)OCC(=O)N1CCCC1 (stereo not drawn)	7	7	-3	-21	-1	1
N#CCSc1nnc(-c2sc3ccccc3c2Cl)o1	25	5	-6	-9	-10	2
Cc1c(Br)c(C(F)(F)F)nn1CC(=O)NCc1ccccc1	36	3	-6	-17	-7	2
CC(=O)c1ccccc1OCCOc1ccccc1C(C)=O	7	-27	-7	-5	39*	2
CC(C)c1cc(=O)[nH]c(N2CCN(Cc3ccc4c(c3)OCO4)CC2)n1	-6	15	-3	-3	-14	0
Cc1ccc(S(=O)(=O)Cc2cc(F)c([N+](=O)[O-])cc2[N+](=O)[O-])cc1	10	5	-5	-3	-9	0
CCCCCCCCCCCCCCCCn1cc[n+](C)c1	2	-30	-10	7	42*	0
CCn1c(=O)n(CC)c2cc(N3CCCC3)c(NC(=O)c3cc(Cl)ccc3OC)cc21	0	5	-1	0	5	0
O=C(Cc1csc(NC(=O)Nc2cccc(Cl)c2)n1)NC1CCCC1	-3	1	6	8	4	16*
CCCOc1ccc(CSc2nc3ccccc3[nH]2)cc1	-8	-27	-3	23	38*	12
COc1cccc(NC(=O)C(=O)NCCC2CCCCN2S(=O)(=O)c2cccs2)c1 (stereo not drawn)	9	5	-3	6	-6	1
C=C1C(=O)[C@]23C[C@H]1CC[C@H]2[C@]1(C)[C@@H](O)CC[C@@](C)(C(=O)O)[C@H]1C[C@@H]3O	-7	2	-3	29*	0	0
CC(=O)c1cn(CCOc2ccccc2C)c2ccccc12	18	-12	1	6	33*	13
Cc1cc(C)nc(NC(=O)c2cc(Br)ccc2Cl)n1	24	7	-5	-18	-8	2
CCCN1CCc2c(sc(NC(=S)NC(=O)c3ccccc3)c2C#N)C1	-1	-7	37*	16	19	46*
CN(Cc1ccccc1)C(=O)c1ccc(Cc2cn(C)c3ccccc23)nc1	-4	4	-2	0	-11	0
Cc1c(C(=O)N2CCN(c3ccccn3)CC2)oc2c1C(=O)CC(C)(C)C2	1	-10	0	-10	10	7
COc1ccc(Cc2nnc(NC(=O)c3ccccc3Cl)s2)cc1OC	16	8	-2	-1	-15	22*
O=C(N/N=C/c1ccc(F)cc1)c1sccc1OCc1ccc(F)cc1	45*	7	2	-19	-13	3
Cc1c(NC(=O)c2ccc(S(=O)(=O)Nc3ccccc3F)cc2)c(=O)n(-c2ccccc2)n1C	-11	-22	-6	-3	35*	0
SMILES	M1 PAM parental	CHRM1 PAM	CHRM1 agonist	CHO-K1 Ca antag	CHRM1 antagonist	CHO-K1 Ca ag
OCCN(CC#CC(O)(c1ccccc1)c1ccccc1)CCO	-1	-5	-7	-5	-2	0
CC1CCCC(C)N1CC(O)COc1ccc(Cl)cc1 (stereo not drawn)	16	-4	-2	-7	-1	1
O=C(NCC(c1ccco1)N1CCCCC1)c1ccc(COc2ccc(Cl)cc2)cc1 (stereo not drawn)	22	-26	-5	-4	80*	2
CCOc1ncccc1C(=O)NC(C)CCc1ccccc1 (stereo not drawn)	14	5	-5	-7	-9	19*
CCCS(=O)(=O)NC(=O)C1(C)CCN(C(=O)COc2ccccc2)C1 (stereo not drawn)	12	0	-2	-16	-10	0
O=S(=O)(c1ccc(Oc2ccc(S(=O)(=O)N(CCO)CCO)cc2)cc1)N(CCO)CCO	17	12	-5	-2	-6	0
FC(F)(F)c1cccc(NC(=S)NCc2ccc(Cl)cc2)c1	9	-16	2	22	23	17*
COc1ccc(C[C@@H]2CN3C(=NC[C@@H]3Cc3ccc(O)cc3)N2C[C@H](C)NC(=O)CCC2CCCCC2)cc1	8	-37	-14	-6	48*	0
COc1ccc(CCNC(=O)c2cc3ccc(Cl)cc3nc2N)cc1	-8	.	.	33*	.	12
Cc1ccc(C(C(=O)NC2CCCCC2)N2CCCC2)cc1 (stereo not drawn)	28	-22	-6	-9	-7	1
CCn1nc(C(=O)N2CCN(Cc3nc4ccccc4s3)CC2)c2ccccc2c1=O	-20	-17	-2	10	38*	7
C/C(=N\NC(=O)c1nnn(-c2nonc2N)c1CN1CCCCC1)c1ccccc1O	3	3	-5	-16	-9	0
Cc1oc(-c2ccccc2F)nc1CS(=O)(=O)CC(=O)NC1CCCC1	-7	-14	-1	10	33*	7
O=C(Nc1nnc(-c2ccc3c(c2)CCCC3)o1)c1ccccc1Cl	8	-1	0	-3	-1	0
COc1ccccc1Nc1nc2c(C)cccc2cc1C#N	9	7	-4	-5	-2	0
CC(=O)N1c2ccc(S(=O)(=O)NCCc3ccccc3)cc2CC1C (stereo not drawn)	-3	-14	1	11	29*	10
NC1=NC2(CCCCC2)n2c(nc3ccccc32)N1	9	-7	-4	-10	-13	0
NC(=O)C1CCN(c2ncc(C(F)(F)F)cc2Cl)CC1	22	-11	-10	-9	39*	0
CCOCCN1CCN(C2c3ccccc3CSc3ccccc32)CC1 (stereo not drawn)	2	-26	-8	0	100*	0
CCOc1cc(/C=C(/C#N)c2nc3ccccc3[nH]2)ccc1OCc1ccc(C(=O)O)o1	8	3	-4	-30	-7	0
CC1CCCC(C)N1C(=O)c1cc(F)c(F)cc1Cl (stereo not drawn)	5	1	-7	-3	-4	1
Cc1cccc(NC(=O)C(C)Sc2nc3nc(C)cc(C)n3n2)c1 (stereo not drawn)	-1	16	-1	-1	-20	1

Screens from PubChem.
